What all share (assay): DAPPL (digital affinity profiling via proximity ligation, sequencing); 10 mM Tris-HCl pH 7.5, 50 mM NaCl, 1 mM DTT, 4% glycerol, room temperature, 30 min; GST-TFs on glutathione beads, 16-mer random dsDNA library, 0.1% formaldehyde crosslink after washing; high values mean tight binding
One assay has as its target T1, FEV (Homo sapiens, UniProt Q99581 1-238).
T1 sequence: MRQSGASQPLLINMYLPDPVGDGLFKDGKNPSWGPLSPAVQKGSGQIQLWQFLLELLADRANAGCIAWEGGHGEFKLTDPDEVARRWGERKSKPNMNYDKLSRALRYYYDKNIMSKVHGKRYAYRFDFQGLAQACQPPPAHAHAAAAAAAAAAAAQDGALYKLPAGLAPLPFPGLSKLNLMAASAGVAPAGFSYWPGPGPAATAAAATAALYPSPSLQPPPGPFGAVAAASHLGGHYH
The note with it: protein: recombinant; tags: N-terminal GST; dsDNA, one strand shown. In short, it runs like this: (§1)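 Binding signal is given per hexamer as its read frequency for a factor divided by its frequency in the tag-only sample. GST-fused human transcription factors were expressed in yeast, captured on glutathione beads, barcoded with DNA and pooled with that sample, then incubated with 200 nmole of a 16-mer random double-stranded DNA library in Tris/NaCl/DTT/glycerol buffer for 30 min at room temperature. The pools were then washed, crosslinked, proximity-ligated, amplified by PCR and sequenced on an Illumina NextSeq500.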

The target in another assay is ETV5 (Homo sapiens, UniProt P41161 1-510). Conditions: protein: recombinant; tags: N-terminal GST; dsDNA, one strand shown. In short, it runs like this: as §1
Sequence of ETV5 (P41161 whole entry): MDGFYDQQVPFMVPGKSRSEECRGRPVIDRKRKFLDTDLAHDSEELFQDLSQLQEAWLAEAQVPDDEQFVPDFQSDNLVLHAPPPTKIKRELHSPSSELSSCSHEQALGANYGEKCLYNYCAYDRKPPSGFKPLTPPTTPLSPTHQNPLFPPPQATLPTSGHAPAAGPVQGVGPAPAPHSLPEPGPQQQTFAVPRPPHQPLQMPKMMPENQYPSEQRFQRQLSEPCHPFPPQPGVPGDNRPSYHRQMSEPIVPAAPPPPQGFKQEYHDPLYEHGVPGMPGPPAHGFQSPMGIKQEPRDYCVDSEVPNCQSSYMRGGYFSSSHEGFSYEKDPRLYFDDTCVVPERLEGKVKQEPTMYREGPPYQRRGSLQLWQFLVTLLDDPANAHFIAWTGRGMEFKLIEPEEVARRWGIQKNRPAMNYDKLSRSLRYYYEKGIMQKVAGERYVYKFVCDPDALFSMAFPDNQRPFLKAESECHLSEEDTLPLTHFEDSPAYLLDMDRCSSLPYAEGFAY
The target of the next assay is HSF1 (Homo sapiens, UniProt Q00613 1-529). The note with it: protein: recombinant; tags: N-terminal GST; chain copies: 3; dsDNA, one strand shown. In short, it runs like this:
as §1

The target in another assay is T2, SPIC (Homo sapiens, UniProt Q8N5J4 1-248).
T2 sequence: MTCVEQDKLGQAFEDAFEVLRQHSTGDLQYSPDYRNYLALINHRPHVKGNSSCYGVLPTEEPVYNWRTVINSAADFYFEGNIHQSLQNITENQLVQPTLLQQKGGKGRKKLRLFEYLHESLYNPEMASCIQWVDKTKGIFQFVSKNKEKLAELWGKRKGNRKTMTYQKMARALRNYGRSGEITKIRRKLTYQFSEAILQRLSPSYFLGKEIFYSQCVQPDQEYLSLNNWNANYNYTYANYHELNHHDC
The note with it: protein: recombinant; tags: N-terminal GST; dsDNA, one strand shown. In short, it runs like this:
as §1

In a further assay the target is ELF4 (Homo sapiens, UniProt Q99607 1-663). The note with it: protein: recombinant; tags: N-terminal GST; dsDNA, one strand shown. In short, it runs like this: as §1
Sequence of ELF4 (Q99607 whole entry): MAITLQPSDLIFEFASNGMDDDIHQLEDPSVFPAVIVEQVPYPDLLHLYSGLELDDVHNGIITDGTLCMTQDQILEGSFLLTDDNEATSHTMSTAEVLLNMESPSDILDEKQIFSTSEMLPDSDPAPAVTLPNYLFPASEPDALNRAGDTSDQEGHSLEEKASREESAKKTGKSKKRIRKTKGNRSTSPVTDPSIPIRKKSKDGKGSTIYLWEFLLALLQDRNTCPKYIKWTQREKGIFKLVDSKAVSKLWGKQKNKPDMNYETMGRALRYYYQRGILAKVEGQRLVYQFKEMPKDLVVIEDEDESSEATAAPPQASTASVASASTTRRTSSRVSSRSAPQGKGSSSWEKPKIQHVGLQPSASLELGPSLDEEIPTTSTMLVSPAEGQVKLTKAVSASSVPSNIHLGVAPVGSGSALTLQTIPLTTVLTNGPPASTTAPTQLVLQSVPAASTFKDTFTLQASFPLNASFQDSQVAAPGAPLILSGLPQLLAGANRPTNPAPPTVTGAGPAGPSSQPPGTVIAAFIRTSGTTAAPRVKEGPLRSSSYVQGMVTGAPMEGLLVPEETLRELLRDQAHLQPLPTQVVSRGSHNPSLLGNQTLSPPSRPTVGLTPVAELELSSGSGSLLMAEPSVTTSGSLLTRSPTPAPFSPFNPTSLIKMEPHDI
Another assay deals with T3, ELK4 (Homo sapiens, UniProt P28324-2 1-405).
T3 sequence: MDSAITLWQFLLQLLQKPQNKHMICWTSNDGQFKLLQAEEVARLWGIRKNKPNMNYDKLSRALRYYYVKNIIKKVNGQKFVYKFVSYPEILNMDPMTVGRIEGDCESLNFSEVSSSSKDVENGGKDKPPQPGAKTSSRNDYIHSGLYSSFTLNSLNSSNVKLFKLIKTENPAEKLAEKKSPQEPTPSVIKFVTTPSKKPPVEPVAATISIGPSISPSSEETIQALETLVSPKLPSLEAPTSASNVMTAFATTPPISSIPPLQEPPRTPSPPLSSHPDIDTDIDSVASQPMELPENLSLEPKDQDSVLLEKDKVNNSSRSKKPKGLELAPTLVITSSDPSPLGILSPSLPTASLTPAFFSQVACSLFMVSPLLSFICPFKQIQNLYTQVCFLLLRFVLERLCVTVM
The note with it: protein: recombinant; tags: N-terminal GST; dsDNA, one strand shown. In short, it runs like this:
as §1

For another assay, the target named is T4, ETV2 (Homo sapiens, UniProt O00321 1-342).
T4 sequence: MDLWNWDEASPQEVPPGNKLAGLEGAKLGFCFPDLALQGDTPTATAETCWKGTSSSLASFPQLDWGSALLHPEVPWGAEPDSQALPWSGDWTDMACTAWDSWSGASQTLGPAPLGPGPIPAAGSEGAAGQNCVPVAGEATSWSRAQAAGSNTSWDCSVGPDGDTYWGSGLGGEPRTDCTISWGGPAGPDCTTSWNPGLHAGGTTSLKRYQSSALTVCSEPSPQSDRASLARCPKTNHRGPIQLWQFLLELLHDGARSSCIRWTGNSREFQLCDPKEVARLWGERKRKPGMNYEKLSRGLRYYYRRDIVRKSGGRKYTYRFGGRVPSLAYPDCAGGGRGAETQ
Conditions: protein: recombinant; tags: N-terminal GST; dsDNA, one strand shown. In short, it runs like this: as §1

For a further assay, the target named is T5, ELF3 (Homo sapiens, UniProt P78545 1-371).
T5 sequence: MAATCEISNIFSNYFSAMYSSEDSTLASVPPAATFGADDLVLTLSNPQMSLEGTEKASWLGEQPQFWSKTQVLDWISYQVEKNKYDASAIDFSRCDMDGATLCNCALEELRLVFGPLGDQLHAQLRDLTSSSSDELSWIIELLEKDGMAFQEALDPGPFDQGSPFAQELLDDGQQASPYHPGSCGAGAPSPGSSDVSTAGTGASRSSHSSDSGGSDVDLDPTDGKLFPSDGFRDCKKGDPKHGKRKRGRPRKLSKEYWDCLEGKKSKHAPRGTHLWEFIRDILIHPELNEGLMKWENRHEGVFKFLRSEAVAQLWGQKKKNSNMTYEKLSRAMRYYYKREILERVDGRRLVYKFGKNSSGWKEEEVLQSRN
Conditions: protein: recombinant; tags: N-terminal GST; dsDNA, one strand shown. In a few lines: as §1

The target of the next assay is CRX (Homo sapiens, UniProt O43186 1-299). The note with it: protein: recombinant; tags: N-terminal GST; dsDNA, one strand shown. In short, it runs like this: as §1
Sequence of CRX (O43186 whole entry): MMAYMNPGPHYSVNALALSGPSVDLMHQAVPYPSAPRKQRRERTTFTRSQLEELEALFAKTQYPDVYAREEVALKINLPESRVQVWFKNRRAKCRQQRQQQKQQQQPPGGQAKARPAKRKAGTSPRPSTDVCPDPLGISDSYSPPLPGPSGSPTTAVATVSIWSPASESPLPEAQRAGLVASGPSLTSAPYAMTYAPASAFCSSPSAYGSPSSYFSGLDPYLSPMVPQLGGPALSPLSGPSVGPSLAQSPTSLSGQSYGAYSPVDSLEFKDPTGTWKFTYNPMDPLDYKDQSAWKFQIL
A further assay deals with ETV1 (Homo sapiens, UniProt P50549 1-477). The note with it: protein: recombinant; tags: N-terminal GST; dsDNA, one strand shown. In short, it runs like this:
as §1

The next assay deals with T6, ERF (Homo sapiens, UniProt P50548 1-548).
T6 sequence: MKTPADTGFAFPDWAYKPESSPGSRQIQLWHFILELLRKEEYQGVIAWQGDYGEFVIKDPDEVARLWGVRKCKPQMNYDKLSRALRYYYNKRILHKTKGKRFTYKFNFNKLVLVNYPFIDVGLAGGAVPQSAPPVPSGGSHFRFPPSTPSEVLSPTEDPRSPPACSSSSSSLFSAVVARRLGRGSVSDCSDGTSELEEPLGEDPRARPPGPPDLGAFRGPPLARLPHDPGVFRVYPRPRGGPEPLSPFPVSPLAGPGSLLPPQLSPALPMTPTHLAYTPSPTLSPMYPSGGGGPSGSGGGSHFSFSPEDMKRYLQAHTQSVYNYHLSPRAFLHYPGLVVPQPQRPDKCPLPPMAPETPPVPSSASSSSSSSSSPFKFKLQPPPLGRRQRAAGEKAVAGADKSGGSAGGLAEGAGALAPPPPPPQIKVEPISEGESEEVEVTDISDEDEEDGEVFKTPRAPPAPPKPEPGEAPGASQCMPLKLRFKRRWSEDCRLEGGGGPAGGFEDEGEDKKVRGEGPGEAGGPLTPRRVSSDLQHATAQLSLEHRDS
The note with it: protein: recombinant; tags: N-terminal GST; dsDNA, one strand shown. In a few lines: as §1

A further assay deals with T7, ETV3L (Homo sapiens, UniProt Q6ZN32 1-361).
T7 sequence: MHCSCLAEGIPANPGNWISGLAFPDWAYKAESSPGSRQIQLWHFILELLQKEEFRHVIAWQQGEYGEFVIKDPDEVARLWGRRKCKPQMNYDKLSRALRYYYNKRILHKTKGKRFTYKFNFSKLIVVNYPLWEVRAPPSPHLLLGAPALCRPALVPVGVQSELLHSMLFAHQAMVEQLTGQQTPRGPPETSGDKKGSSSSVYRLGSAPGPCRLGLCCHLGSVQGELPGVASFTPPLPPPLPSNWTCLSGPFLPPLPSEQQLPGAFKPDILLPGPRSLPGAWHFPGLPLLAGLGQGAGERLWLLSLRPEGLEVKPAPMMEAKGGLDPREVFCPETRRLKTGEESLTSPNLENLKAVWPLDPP
Conditions: protein: recombinant; tags: N-terminal GST; dsDNA, one strand shown. In short, it runs like this: as §1

A further assay has as its target T8, ETS2 (Homo sapiens, UniProt P15036 1-469).
T8 sequence: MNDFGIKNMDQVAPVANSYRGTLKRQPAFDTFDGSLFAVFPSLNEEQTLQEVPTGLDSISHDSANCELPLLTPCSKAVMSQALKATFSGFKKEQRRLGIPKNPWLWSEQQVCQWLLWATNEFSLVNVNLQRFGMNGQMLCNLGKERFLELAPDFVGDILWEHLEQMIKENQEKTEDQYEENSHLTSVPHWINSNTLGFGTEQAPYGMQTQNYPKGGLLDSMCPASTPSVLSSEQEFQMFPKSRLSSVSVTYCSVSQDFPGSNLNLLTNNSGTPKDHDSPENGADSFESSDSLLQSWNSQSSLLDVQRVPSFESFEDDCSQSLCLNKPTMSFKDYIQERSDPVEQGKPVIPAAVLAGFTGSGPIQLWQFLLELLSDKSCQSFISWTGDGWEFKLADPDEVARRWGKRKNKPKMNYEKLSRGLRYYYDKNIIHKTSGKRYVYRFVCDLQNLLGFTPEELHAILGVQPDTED
The note with it: protein: recombinant; tags: N-terminal GST; dsDNA, one strand shown. In a few lines: as §1

Another assay has as its target T9, SPDEF (Homo sapiens, UniProt O95238 1-335).
T9 sequence: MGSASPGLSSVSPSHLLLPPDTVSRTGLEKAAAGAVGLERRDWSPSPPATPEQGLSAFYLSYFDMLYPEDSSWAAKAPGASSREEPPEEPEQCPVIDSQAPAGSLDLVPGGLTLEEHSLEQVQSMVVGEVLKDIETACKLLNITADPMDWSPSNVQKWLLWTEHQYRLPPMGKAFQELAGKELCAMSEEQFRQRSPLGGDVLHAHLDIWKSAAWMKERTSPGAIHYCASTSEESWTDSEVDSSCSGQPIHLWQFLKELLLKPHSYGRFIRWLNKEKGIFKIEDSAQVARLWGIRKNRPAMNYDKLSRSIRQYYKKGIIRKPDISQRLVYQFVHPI
Conditions: protein: recombinant; tags: N-terminal GST; dsDNA, one strand shown. In a few lines: as §1

The target in the next assay is T10, ETV7 (Homo sapiens, UniProt Q9Y603 1-341).
T10 sequence: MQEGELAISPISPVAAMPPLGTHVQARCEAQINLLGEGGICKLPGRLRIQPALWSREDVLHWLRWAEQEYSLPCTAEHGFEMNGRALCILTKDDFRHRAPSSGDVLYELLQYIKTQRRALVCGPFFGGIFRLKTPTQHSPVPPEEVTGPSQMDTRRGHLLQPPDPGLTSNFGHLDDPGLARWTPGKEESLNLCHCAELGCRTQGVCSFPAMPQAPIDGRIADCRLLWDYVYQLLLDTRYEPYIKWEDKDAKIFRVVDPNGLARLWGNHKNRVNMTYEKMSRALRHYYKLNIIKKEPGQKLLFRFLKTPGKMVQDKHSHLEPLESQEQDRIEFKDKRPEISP
Conditions: protein: recombinant; tags: N-terminal GST; dsDNA, one strand shown. In short, it runs like this: as §1

The target in the next assay is T11, ELF5 (Homo sapiens, UniProt Q9UKW6-2 1-255).
T11 sequence: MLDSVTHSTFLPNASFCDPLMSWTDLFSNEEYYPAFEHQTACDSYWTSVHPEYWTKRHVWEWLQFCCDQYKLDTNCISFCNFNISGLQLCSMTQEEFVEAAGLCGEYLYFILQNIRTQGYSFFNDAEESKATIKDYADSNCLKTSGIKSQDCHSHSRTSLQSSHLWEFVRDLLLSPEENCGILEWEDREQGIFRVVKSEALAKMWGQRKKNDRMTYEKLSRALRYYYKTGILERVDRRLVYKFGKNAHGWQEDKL
Conditions: protein: recombinant; tags: N-terminal GST; dsDNA, one strand shown. In a few lines: as §1

A further assay concerns the target T12, ETV3 (Homo sapiens, UniProt P41162-2 1-143).
T12 sequence: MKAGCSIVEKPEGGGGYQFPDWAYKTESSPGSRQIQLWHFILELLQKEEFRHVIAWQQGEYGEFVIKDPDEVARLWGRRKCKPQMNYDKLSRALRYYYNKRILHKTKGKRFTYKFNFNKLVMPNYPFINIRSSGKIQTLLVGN
Conditions: protein: recombinant; tags: N-terminal GST; dsDNA, one strand shown. In a few lines:
as §1

The target of a further assay is ETV6 (Homo sapiens, UniProt P41212 1-452). The note with it: protein: recombinant; tags: N-terminal GST; dsDNA, one strand shown. In short, it runs like this: as §1
Sequence of ETV6 (P41212 whole entry): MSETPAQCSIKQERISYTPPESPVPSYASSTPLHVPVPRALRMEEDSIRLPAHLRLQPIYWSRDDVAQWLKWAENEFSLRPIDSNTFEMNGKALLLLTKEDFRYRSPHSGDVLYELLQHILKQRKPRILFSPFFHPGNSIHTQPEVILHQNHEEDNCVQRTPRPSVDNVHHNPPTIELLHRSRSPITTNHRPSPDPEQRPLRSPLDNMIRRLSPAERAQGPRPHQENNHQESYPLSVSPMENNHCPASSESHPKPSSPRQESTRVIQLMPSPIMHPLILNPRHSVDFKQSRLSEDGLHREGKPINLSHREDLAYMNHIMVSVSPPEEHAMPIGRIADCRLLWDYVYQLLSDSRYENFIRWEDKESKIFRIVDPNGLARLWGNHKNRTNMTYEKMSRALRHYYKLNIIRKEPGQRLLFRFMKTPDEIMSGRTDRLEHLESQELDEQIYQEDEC

Sequence of ETV1 (P50549 whole entry): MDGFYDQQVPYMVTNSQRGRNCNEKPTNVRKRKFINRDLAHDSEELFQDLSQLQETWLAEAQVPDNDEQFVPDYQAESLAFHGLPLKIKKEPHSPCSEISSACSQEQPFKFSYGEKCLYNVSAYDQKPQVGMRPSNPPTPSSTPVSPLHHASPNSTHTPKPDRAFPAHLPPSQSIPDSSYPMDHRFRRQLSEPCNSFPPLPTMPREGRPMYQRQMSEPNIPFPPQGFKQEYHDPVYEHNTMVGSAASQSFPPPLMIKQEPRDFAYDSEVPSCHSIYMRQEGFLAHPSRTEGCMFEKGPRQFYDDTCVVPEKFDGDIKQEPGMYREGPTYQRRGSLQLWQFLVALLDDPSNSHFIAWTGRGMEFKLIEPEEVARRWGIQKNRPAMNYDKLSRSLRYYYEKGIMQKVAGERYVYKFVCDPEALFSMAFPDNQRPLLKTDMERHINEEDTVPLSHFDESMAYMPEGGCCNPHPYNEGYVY
Sequence of HSF1 (Q00613 whole entry): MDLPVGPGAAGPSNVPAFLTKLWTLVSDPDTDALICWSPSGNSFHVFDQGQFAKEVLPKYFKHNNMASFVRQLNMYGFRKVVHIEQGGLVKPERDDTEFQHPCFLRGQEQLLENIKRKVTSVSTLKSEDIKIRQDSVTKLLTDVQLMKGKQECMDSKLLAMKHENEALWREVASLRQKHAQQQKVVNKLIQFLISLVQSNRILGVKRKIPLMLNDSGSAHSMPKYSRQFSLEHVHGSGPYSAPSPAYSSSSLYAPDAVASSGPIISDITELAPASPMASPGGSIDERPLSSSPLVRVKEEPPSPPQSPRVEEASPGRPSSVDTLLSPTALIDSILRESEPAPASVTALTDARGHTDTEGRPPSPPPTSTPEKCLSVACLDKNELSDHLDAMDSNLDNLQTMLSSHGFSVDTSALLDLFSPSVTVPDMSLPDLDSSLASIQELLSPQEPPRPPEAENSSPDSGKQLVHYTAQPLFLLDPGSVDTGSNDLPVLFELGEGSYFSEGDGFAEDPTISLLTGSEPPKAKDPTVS

Turning to AGCCTT, the binding signal in the assay with FEV was 1.15 fold enrichment (6-mer frequency, TF over GST control); in the assay with ETV5, 1.13 fold enrichment (6-mer frequency, TF over GST control); in the assay with HSF1, 1.26 fold enrichment (6-mer frequency, TF over GST control); with SPIC, 1.17 fold enrichment (6-mer frequency, TF over GST control); with ELF4 it was 1.18 fold enrichment (6-mer frequency, TF over GST control); with ELK4, 1.03 fold enrichment (6-mer frequency, TF over GST control). Moreover, the binding signal was 1.2 fold enrichment (6-mer frequency, TF over GST control) in the assay with ETV2; 1.23 fold enrichment (6-mer frequency, TF over GST control) with ELF3; 1.42 fold enrichment (6-mer frequency, TF over GST control) with CRX; 1.17 fold enrichment (6-mer frequency, TF over GST control) in the assay with ETV1; 1.21 fold enrichment (6-mer frequency, TF over GST control) in the assay with ERF; 1.11 fold enrichment (6-mer frequency, TF over GST control) with ETV3L. Also, the binding signal with ETS2 was 1.07 fold enrichment (6-mer frequency, TF over GST control); with SPDEF, 1.02 fold enrichment (6-mer frequency, TF over GST control); with ETV7, 1.1 fold enrichment (6-mer frequency, TF over GST control); with ELF5, 1.1 fold enrichment (6-mer frequency, TF over GST control); with ETV3, 1.18 fold enrichment (6-mer frequency, TF over GST control); in the assay with ETV6 it was 1.08 fold enrichment (6-mer frequency, TF over GST control).

The values are drawn from PMC7862700, “An all-to-all approach to the identification of sequence-specific readers for epigenetic DNA modifications on cytosine”.
